ERa coact inh: ERα–SRC-1 coactivator interaction inhibitors, primary screen, biochemical, TR-FRET, ERα LBD, estradiol-bound | Estrogen receptor (Homo sapiens), P03372 | TR-FRET ER-alpha LBD / SRC-1 peptide | inhibition, % at 25.6 µM | actives 1.7% (n = 86,000); in the data active means inhibition above about 50%
MRP1 act: H69AR viability gain despite doxorubicin, primary screen, MRP-1 activator project, H69AR cells, CellTiter-Glo; viability rescue; viability increase, % at 10 µM; actives 0.61% (n = 140,000);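 active means viability gain under doxorubicin at or above a set limit, the compound median plus 3 SD, cut at about 4.7% in these data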;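 further: MRP-1 overexpressing cells given doxorubicin 25 µM after compound pretreatment; 18-22 h compound pretreatment then 72 h with doxorubicin before readout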
MRP resist rev: reversal of MRP1-mediated doxorubicin resistance, primary screen, H69AR cells, doxorubicin co-treatment | H69AR cells + 2 uM doxorubicin, CellTiter-Glo, 72 h | differential viability (reversal), % at 10 µM | actives 0.04% (n = 85,000) | AID 602, 2007;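 active means viability drop by adding the cancer drug above about 55%, with treated viability meeting a 40% cutoff, limit read from the data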;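 further: larger differential means the compound sensitizes cells more to doxorubicin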
ERb SRC1 inh: inhibitors of ERβ-SRC1 coactivator interaction, primary screen, biochemical, TR-FRET, ERβ LBD, SRC-1 peptide. AID 633, 2007. TR-FRET ER-beta LBD / SRC1-Cy5 peptide binding; receptor agonist-loaded with 1 µM estradiol. Estrogen receptor beta (Homo sapiens), Q92731. inhibition, % at 25.6 µM. actives 1.3% (n = 86,000);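 active means compounds whose percent inhibition of the receptor-coactivator binding signal exceeds about 50% in the single-dose screen, limit read from the data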
Target sequence (Q92731 whole entry, looked up, the tested form may be a part): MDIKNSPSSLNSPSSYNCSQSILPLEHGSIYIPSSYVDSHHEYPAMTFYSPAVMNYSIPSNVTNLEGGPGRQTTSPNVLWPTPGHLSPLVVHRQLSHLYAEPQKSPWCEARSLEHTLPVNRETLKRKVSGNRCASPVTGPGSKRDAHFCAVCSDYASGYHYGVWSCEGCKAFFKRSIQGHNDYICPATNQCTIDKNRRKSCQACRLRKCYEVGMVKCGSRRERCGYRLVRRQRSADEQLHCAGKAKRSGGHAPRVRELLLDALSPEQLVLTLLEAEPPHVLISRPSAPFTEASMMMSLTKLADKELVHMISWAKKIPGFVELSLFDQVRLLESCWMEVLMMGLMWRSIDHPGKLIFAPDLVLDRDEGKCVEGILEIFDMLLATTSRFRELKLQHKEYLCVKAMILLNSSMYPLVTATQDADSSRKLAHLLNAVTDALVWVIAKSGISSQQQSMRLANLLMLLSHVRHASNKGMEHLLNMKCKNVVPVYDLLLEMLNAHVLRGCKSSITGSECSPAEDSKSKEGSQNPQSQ
Smad3 FoxH1 inh: Smad3/FoxH1 peptide binding inhibitors, primary screen, biochemical, TR-FRET; actives 0.29% (n = 88,000); AID 630, 2007; Mothers against decapentaplegic homolog 3 (Homo sapiens), P84022; inhibition, % at 25 µM; TR-FRET Smad3/Dy647-FoxH1 peptide binding, europium anti-His;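 active means compounds that reduce the energy-transfer binding signal between the protein and its labelled peptide by more than half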
ERa coact pot: enhancers of ERα–SRC-1 coactivator binding, primary screen, biochemical, TR-FRET, ERα LBD, low estradiol | coactivator binding (% of control), % at 25.6 µM | Estrogen receptor (Homo sapiens), P03372 | actives 1.3% (n = 86,000) | TR-FRET ERalpha-LBD/SRC-Cy5 coactivator binding, 2 h; 100 = basal binding, no effect; in the data active means activity above about 200%;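 further: binding measured in presence of low estradiol as agonist stimulus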
Large screens that a line does not name were inactive; [ ] = another dose, or the depositor's remark. The list is not random: actives were taken first. Their share in the collection is about 2.8%.

CCC(C)C(NC(=O)C(N)CC(C)C)C(=O)NC(CCC(=O)OCc1ccccc1)C(N)=O (stereo not given)	ERa coact pot 211.3
C=CCOc1ccc(/C=N/N2C(=O)C(CC(=O)Nc3ccc(F)cc3F)SC2=NC)cc1 (stereo not given)	none (no result: ERa coact inh, MRP resist rev, ERb SRC1 inh, Smad3 FoxH1 inh, ERa coact pot)
Nc1ccn([C@H]2O[C@H](CO)[C@@H]3[O][Sn]([c]4ccccc4)([c]4ccccc4)[O][C@@H]32)c(=O)n1	none (no result: ERa coact inh, MRP1 act, MRP resist rev, ERb SRC1 inh, ERa coact pot)
Cc1cccc(NC(=O)C2CCCN(S(=O)(=O)c3cccc4nsnc34)C2)c1 (stereo not given)	ERb SRC1 inh 51.0[fluorescence artefact?], ERa coact pot 230.0[fluorescence artefact?]
CC(C)c1nnc(NC(=O)c2c(O)c3cccc4c3n(c2=O)CC4)s1	none (no result: MRP1 act)
COc1cccc(-c2nnc(SCC(=O)Nc3cc(C)on3)o2)c1	none (no result: ERa coact inh, MRP resist rev, ERb SRC1 inh, Smad3 FoxH1 inh, ERa coact pot)
CC(C)C(=O)N1CCN(c2ccccc2NC(=O)c2cccc(Cl)c2)CC1	MRP resist rev 78
CSc1ncc2c(n1)-c1cc(C)ccc1SC2	ERa coact inh 97.5
O=c1[nH]c(N/N=C/c2ccccc2Br)nnc1-c1ccccc1	MRP1 act 4.8 (no result: ERa coact inh, MRP resist rev, ERb SRC1 inh, Smad3 FoxH1 inh, ERa coact pot)
Cc1ccc(OCc2ccoc2C(=O)O)cc1C	ERa coact inh 62.3, ERb SRC1 inh 66.1
CCCCN1CSC(=S)N(Cc2ccccc2)C1	none (no result: ERa coact inh, MRP1 act, MRP resist rev, ERb SRC1 inh, ERa coact pot)
Cc1c(C(=O)OCc2ccccc2)[nH]c2c1C(=O)CC(c1ccco1)C2 (stereo not given)	ERa coact inh 55, ERb SRC1 inh 56
Nc1ccn([C@H]2O[C@@H](COP(=O)(O)O)[C@H](O)[C@H]2O)c(=O)n1	Smad3 FoxH1 inh 78.7 (no result: ERa coact inh, MRP1 act, MRP resist rev, ERb SRC1 inh, ERa coact pot)
COCC(=O)Nc1c(C(=O)Nc2ccccc2OC)oc2ccccc12	ERa coact pot 213.3[fluorescence artefact?]
Cc1c(C(=O)OCCOC(C)C)[nH]c2c1C(=O)CC(c1ccco1)C2 (stereo not given)	none
Cn1c(N)c(C(=O)COC(=O)c2cc(C3CC3)nc3ccccc23)c(=O)n(Cc2ccccc2)c1=O	MRP1 act 5.3 (no result: ERa coact inh, MRP resist rev, ERb SRC1 inh, Smad3 FoxH1 inh, ERa coact pot)
O=C(Nc1nc(-c2ccco2)c(-c2ccco2)s1)C1CC(=O)N(c2ccc3c(c2)OCCO3)C1 (stereo not given)	ERb SRC1 inh 70.5[fluorescence artefact?]
CCCN1C(=O)/C(=N\OCC(=O)Nc2ccc(C(C)C)cc2)c2ccccc21	MRP1 act 6.5 (no result: ERa coact inh, MRP resist rev, ERb SRC1 inh, Smad3 FoxH1 inh, ERa coact pot)
Nc1ccn([C@@H]2O[C@H](CO)[C@@H](O)[C@@H]2O)c(=O)n1	none (no result: ERa coact inh, MRP resist rev, ERb SRC1 inh, Smad3 FoxH1 inh, ERa coact pot)
NC(=O)C1CCN(c2nc(-c3ccccc3)nc3c2oc2ccccc23)CC1	ERa coact pot 343.6[fluorescence artefact?] (no result: MRP resist rev)
O=c1ccc2ccc(Oc3ccc([N+](=O)[O-])cc3[N+](=O)[O-])cc2o1	none (no result: ERa coact inh, MRP resist rev, ERb SRC1 inh, Smad3 FoxH1 inh, ERa coact pot)
Clc1ccc(CSCc2ccc(Cl)cc2Cl)c(Cl)c1	none (no result: ERa coact inh, MRP1 act, MRP resist rev, ERb SRC1 inh, ERa coact pot)
Cc1ccc(OCc2ccc(C(=O)N3CCOCC3)cc2)cc1C	none
COc1ccccc1NC(=O)c1oc2ccccc2c1NC(=O)c1cc(OC)c(OC)c(OC)c1	none (no result: MRP1 act)
Cc1cccc(NC(=O)C2CCN(S(=O)(=O)c3cccc4nsnc34)CC2)c1	none (no result: ERa coact inh, MRP1 act, ERb SRC1 inh, Smad3 FoxH1 inh, ERa coact pot)
Cc1ccccc1Cn1nc(C)c(NC(=O)c2noc3c2CCc2ccccc2-3)c1C	MRP1 act 5.2
Cc1cccc(OCCC(=O)NCC(c2ccco2)N2CCCCC2)c1 (stereo not given)	none (no result: ERa coact inh, MRP resist rev, ERb SRC1 inh, Smad3 FoxH1 inh, ERa coact pot)
COc1ccc(C(=O)Nc2ccccc2C(=O)NC(C(=O)NCc2ccco2)C(C)C)cc1 (stereo not given)	ERa coact pot 241.8[fluorescence artefact?]
COc1ccc(-n2nc(C(=O)Nc3ccc4c(c3)OCO4)c3c4ccccc4n(C)c3c2=O)cc1	none (no result: MRP1 act)
CNc1oc(-c2ccc(C)cc2)nc1P(=O)(c1ccccc1)c1ccccc1	MRP1 act 7.4 (no result: ERa coact inh, MRP resist rev, ERb SRC1 inh, Smad3 FoxH1 inh, ERa coact pot)
NC(=O)C1CCN(c2nc(-c3ccccc3)nc3ccccc23)CC1	none
O=C(OCc1cc(=O)n2c(n1)sc1ccccc12)c1ccc2c(=O)n3c(nc2c1)CCC3	ERa coact inh 79.0[fluorescence artefact?] (no result: MRP1 act)
Cc1ccc(C(=O)Nc2nc(=O)n(C(=O)C3CC3)s2)cc1	none (no result: ERa coact inh, MRP resist rev, ERb SRC1 inh, Smad3 FoxH1 inh, ERa coact pot)
COCCOC(=O)c1[nH]c2c(c1C)C(=O)CC(c1ccccc1)C2 (stereo not given)	none
O=C(O)[C@@H]1[C@H]2C[C@@H]3[C@@H](OC(=O)[C@@H]31)[C@H]2Br	none (no result: ERa coact inh, MRP1 act, MRP resist rev, ERb SRC1 inh, ERa coact pot)

Assay outcomes: PubChem BioAssay, several laboratories
